Source: patent publication US20140271602, “NUCLEOTIDE-SPECIFIC RECOGNITION SEQUENCES FOR DESIGNER TAL EFFECTORS” (THE BROAD INSTITUTE INC., published 2014)

Biological target: T1, TALE2-NN (CACNA1C site 2 activator) (Xanthomonas (engineered), UniProt P14727 SEQ:1-983)
T1 chain: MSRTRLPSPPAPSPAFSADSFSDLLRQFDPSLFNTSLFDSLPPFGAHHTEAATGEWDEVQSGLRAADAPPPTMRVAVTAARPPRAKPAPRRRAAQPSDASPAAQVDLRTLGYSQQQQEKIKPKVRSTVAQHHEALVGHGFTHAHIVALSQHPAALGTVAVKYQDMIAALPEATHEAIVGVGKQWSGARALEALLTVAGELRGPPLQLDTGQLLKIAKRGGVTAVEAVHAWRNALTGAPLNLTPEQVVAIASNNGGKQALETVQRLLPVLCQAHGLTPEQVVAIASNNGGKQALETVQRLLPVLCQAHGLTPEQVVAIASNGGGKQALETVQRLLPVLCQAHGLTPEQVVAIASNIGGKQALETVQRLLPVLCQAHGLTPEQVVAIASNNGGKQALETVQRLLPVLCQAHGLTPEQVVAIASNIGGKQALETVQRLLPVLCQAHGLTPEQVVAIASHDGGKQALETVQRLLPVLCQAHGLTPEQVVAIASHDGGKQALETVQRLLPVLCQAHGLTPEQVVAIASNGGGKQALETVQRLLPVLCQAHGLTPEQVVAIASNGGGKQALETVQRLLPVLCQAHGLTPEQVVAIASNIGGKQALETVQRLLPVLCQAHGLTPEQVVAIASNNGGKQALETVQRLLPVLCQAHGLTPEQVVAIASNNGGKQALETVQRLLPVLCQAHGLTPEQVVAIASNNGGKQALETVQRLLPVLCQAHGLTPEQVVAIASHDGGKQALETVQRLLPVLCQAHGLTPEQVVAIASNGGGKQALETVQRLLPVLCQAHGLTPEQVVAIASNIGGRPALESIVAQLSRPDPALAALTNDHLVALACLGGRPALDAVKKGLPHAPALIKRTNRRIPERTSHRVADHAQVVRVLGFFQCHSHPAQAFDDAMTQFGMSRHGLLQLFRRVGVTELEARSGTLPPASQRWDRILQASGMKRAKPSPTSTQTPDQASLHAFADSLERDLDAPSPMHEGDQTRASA
Test: cell_activity; luciferase reporter
Conditions: tags: VP64, 2A-GFP; dsDNA, one strand shown
Method: TALEs using NN, NK, NH, and HN as the G-targeting RVD were synthesized to target two distinct 18 bp target sites in the human CACNA1C locus. Changes in mRNA are measured using qRT-PCR as described previously. VP64, VP64 transcription activation domain. All results are collected from three independent experiments in HEK 293FT cells. Error bars indicate s.e.m.; n=3. FIG. 19(b) discloses SEQ ID NOS 63 and 62, respectively, in order of appearance.
To determine whether NH and HN are suitable replacements for NN as the G-specific RVD, specificity and activity strength of NN, NK, NH, and HN were directly compared. Two 18 bp targets within the CACNA1C locus in the human genome were chosen and four TALEs for each target were constructed, using NN, NK, NH, or HN as the G-targeting RVD (FIG. 19a). […] For each CACNA1C target site, four luciferase reporters were constructed: wild type genomic target, and wild type target with 2, 4, or all guanines mutated into adenines (FIG. 19a, G-to-A reporters), and compared the activity of each TALE using these reporters (FIG. 19a). […] Thus, focus was placed on the RVDs NN, NK, and NH in subsequent experiments to assess their usefulness in modulating transcription at endogenous human genome targets.

Sequence | binding signal
TAATAGACCTTAGGGCTA | 21.8 % reduction vs wild-type site
